Measured values: PubChem BioAssay (NCI)
The panel holds about 83,000 compounds, 20% with a hit somewhere; the sample as a whole holds those more often.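 Treatment: one concentration, 48 hours, 96-well format. Scoring: percent growth, with anything below 10 considered active.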 A number with no mark means an inactive call. Active and inactive are the calls of the source.

Assays:
Assay in all cases: NCI-60 one-dose screen, 48 h (100 = growth as untreated, 0 = no growth, -100 = all killed)
Conditions in all cases: 10 µM
RPMI-8226 leukemia = system: RPMI-8226 leukemia
OVCAR-8 ovarian = system: OVCAR-8 ovarian
OVCAR-5 ovarian = system: OVCAR-5 ovarian
OVCAR-4 ovarian = system: OVCAR-4 ovarian
SK-OV-3 ovarian = system: SK-OV-3 ovarian
IGROV1 ovarian = system: IGROV1 ovarian
OVCAR-3 ovarian = system: OVCAR-3 ovarian
HS 578T breast = system: HS 578T breast
NCI/ADR-RES ovarian = system: NCI/ADR-RES ovarian
T-47D breast = system: T-47D breast
BT-549 breast = system: BT-549 breast
MDA-MB-435 melanoma = system: MDA-MB-435 melanoma
SW-620 colon = system: SW-620 colon
MCF7 breast = system: MCF7 breast
HCT-116 colon = system: HCT-116 colon
HCC-2998 colon = system: HCC-2998 colon

SMILES | growth (RPMI-8226 leukemia) | growth (OVCAR-8 ovarian) | growth (OVCAR-5 ovarian) | growth (OVCAR-4 ovarian) | growth (SK-OV-3 ovarian) | growth (IGROV1 ovarian) | growth (OVCAR-3 ovarian) | growth (HS 578T breast) | growth (NCI/ADR-RES ovarian) | growth (T-47D breast) | growth (BT-549 breast) | growth (MDA-MB-435 melanoma) | growth (SW-620 colon) | growth (MCF7 breast) | growth (HCT-116 colon) | growth (HCC-2998 colon)
CC/C(=C(/c1ccc(OCCN(C)C)cc1)c1ccc(OC(=O)CCCCC(=O)c2c(C)[nH]c(/C=C3\N=C(c4ccc[nH]4)C=C3OC)c2C)cc1)c1ccccc1 | 25.4% | 72.5% | 91.3% | 55% | 81.4% | 85.4% | 80.1% | 33.8% | 71.7% | 25.2% | 60.8% | 61.4% | 55.8% | -22% (active) | 48.3% | 76.6%
CCOC(=O)N1C/C(=C/c2ccc(Cl)cc2)C(=O)/C(=C/c2ccc(Cl)cc2)C1 | -11.6% (active) | 27.8% | 120% | 60.5% | 83.7% | 44% | 27.4% | 63.9% | 71% | 69.8% | 81.5% | 38.4% | 1.52% (active) | 5.24% (active) | -60.4% (active) | -59.8% (active)
CC/C(=C(/c1ccc(OCCN(C)C)cc1)c1ccc(OC(=O)CCCCCCCCC(=O)c2c(C)[nH]c(/C=C3\N=C(c4ccc[nH]4)C=C3OC)c2C)cc1)c1ccccc1 | 48.4% | 86.8% | 103% | 61.6% | 80.7% | 90.3% | 89.6% | 58.3% | 91.8% | 48.3% | 69.2% | 52.8% | 53.8% | -2.49% (active) | 21.6% | 100%
N=C(N)c1ccc(-c2ccc(-c3cccs3)s2)cc1 | -30.9% (active) | -14% (active) | 67% | -19.8% (active) | 65.9% | 94.9% | 36.7% | 104% | 56.1% | 55.1% | 93.2% | -85.9% (active) | -66.2% (active) | -79.4% (active) | -67.1% (active) | -69.5% (active)
COc1cc(NC(=O)CCSc2nc3ccc(Cl)cc3c(=O)n2Cc2ccccc2)cc(OC)c1OC | 42.5% | 73.9% | 88.8% | 61.5% | 82% | 101% | 93.4% | 40.3% | 84.3% | 64.2% | 73% | 89% | 86.2% | 70% | 53% | 100%
O=C1/C(=C\c2ccc(F)cc2)CN(C(=O)c2ccccc2F)C/C1=C\c1ccc(F)cc1 | -35.8% (active) | 1.61% (active) | 21.6% | -5.48% (active) | 11.1% | -38.4% (active) | -29.8% (active) | 11.8% | 11.5% | 40.1% | -43.2% (active) | -47.4% (active) | -78.3% (active) | -72.1% (active) | -75% (active) | -83.8% (active)
C#Cc1ccc(-n2c(/C=C/c3ccc(Cl)c(F)c3)nc3ncccc3c2=O)cc1 | -14.9% (active) | -17.4% (active) | 24.1% | -88.5% (active) | -7.71% (active) | -54.5% (active) | -79.8% (active) | 13.8% | 1.19% (active) | -39% (active) | 10.7% | -3.46% (active) | -27.3% (active) | 3.48% (active) | -52.8% (active) | -84.3% (active)
C#Cc1ccc(-n2c(/C=C/c3cc(OC)cc(OC)c3)nc3ncccc3c2=O)cc1 | 25.1% | 66.8% | 129% | 60.2% | 68.1% | 91.9% | 76.4% | 88% | 77.1% | 71.8% | 65.2% | 79.1% | 105% | 68.5% | 74.8% | 94.2%
C#Cc1ccc(-n2c(/C=C/c3ccc(C(F)(F)F)cc3)nc3ncccc3c2=O)cc1 | -9.89% (active) | 17.2% | 68.8% | -42.6% (active) | 54.1% | 34% | -8.86% (active) | 72.4% | 29.3% | 35.4% | 24.8% | 6.06% (active) | -12.3% (active) | 14.9% | 1.75% (active) | 18.7%
C#Cc1ccc(-n2c(/C=C/c3ccc4ccccc4n3)nc3ncccc3c2=O)cc1 | -27.7% (active) | -16.4% (active) | -4.33% (active) | -62.4% (active) | 5.05% (active) | -65.6% (active) | -66.8% (active) | 11% | -6.13% (active) | -51.9% (active) | 5.21% (active) | -11.5% (active) | -51% (active) | 6.42% (active) | -25% (active) | -75.3% (active)
